Consider 8 molecules from PubChem BioAssay (NCATS).

Several values for one entry are separate records, joined by “and”; a condition that tells them apart may be missing. Equal entries are not always repeated. Records with an inconclusive call do not appear. Activity calls are given as the source filed them. Unless noted, the call rests on the fitted dose curve; in most records, active means well fitted curve in the direction sought with a large enough effect; inconclusive means small, poorly fitted or top-dose-only effect, or another doubt; inactive means no such curve, though single readings can be large; an effect the other way counts as inactive or inconclusive.

Test [1] is described as follows: Cytometry Cell-Based qHTS for Inhibitors of the mTORC1 Signaling Pathway in MEF cells (AID 2668).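 Further: Tsc2-/- p53-/- mouse embryonic fibroblasts stably re-expressing wild-type Tsc2; percent cells positive for phospho-rpS6 Ser235/236 relative to propidium iodide stain; series mostly up to about 38 µM.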 Put shortly: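 Tsc2-/-, p53-/- MEFs re-expressing WT Tsc2; cpd 24 hrs, 37 degree Celsius; PFA fix, Alexa-488 p-rpS6 (Ser235/236) Ab 2 hrs RT, PI counterstain; Acumen 488nm scan; p-S6/PI ratio → % positive cells; PI count = viability.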
For orientation: Quantitative high-throughput screening tests each substance at several concentrations.

A short description of test [2]: Validation screen for inhibitors of Lassa infection (AID 463096; calls by dose curve).
A short description of test [3]: Validation screen for small molecules that induce DNA re-replication in MCF 10A normal breast cells (AID 463097). Further: nearly all actives have a fitted effect of over 60% in size. Put shortly:
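Image-based qHTS: normal breast cells are incubated with compound for 48 hr, stained with Hoechst, and scanned for total nuclear fluorescence. Compounds raising the fraction of nuclei with elevated DNA content count as re-replication inducers.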

The target in test [4] is Ubiquitin carboxyl-terminal hydrolase 2 (Homo sapiens) (UniProt O75604). Description: qHTS Validation Assay for Inhibitors of Ubiquitin-specific Protease USP2a Using CHOP2 as the Reporter (AID 463106). Further: potency means the concentration at half of the fitted maximal effect. Put shortly: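 Readout was coupled fluorescence (Ex 485/Em 531 nm), read 60 min after adding 25 nM final Ub-CHOP2 and 25 nM reporter substrate. Beforehand, 10 nM final USP2 core had 30 min at RT with compound in pH 8.0 buffer. Curves were fitted after normalization to NEM and flagged for artifacts using time-zero reads.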
Chain of Ubiquitin carboxyl-terminal hydrolase 2 (Homo sapiens) (O75604 whole entry, looked up): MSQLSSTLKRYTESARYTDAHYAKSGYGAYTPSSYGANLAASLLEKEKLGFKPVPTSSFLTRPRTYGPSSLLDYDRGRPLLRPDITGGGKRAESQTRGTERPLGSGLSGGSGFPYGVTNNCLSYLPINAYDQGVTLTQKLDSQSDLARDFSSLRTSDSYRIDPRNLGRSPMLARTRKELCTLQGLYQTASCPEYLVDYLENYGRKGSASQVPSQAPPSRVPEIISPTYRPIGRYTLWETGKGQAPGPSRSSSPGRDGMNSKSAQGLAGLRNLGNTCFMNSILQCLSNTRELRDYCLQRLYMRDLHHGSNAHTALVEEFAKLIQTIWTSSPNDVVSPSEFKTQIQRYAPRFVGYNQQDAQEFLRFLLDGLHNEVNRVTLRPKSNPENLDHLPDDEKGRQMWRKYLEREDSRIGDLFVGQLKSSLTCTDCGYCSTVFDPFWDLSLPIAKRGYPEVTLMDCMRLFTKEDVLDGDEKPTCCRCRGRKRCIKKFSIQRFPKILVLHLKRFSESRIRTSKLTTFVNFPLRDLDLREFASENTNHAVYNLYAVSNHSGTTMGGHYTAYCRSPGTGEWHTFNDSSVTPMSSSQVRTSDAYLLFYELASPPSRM

In test [5] the target is DNA polymerase III PolC-type (Bacillus subtilis (strain 168)) (UniProt P13267). Briefly: qHTS Validation Assay for the Inhibitors of DNA Replication in Gram-Positive Bacteria (AID 485295). Further: potency means the concentration at half of the fitted maximal effect. Put shortly:
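First, compound is mixed with the reconstituted replication complex and held at room temperature. Next, circular single-stranded M13Gori with nucleotides starts synthesis. Finally, PicoGreen in EDTA halts the reaction and stains double-stranded product for fluorescence reading.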

Test [6] deals with Tumor susceptibility gene 101 protein (Homo sapiens) (UniProt Q99816). Description: qHTS Validation Assay for Iinhibitors of HIV-1 Budding by Blocking the Interaction of PTAP/TSG101 (AID 485342; calls by dose curve). Put shortly: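 Binding of a FITC-tagged PTAP-motif peptide (50 nM) to the Tsg101 binding domain (10 uM) is monitored by fluorescence polarization. Compounds are pin-delivered before peptide addition, and incubation runs 20 min at room temperature.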
Chain of Tumor susceptibility gene 101 protein (Homo sapiens) (Q99816 whole entry, looked up, the tested form may be a part): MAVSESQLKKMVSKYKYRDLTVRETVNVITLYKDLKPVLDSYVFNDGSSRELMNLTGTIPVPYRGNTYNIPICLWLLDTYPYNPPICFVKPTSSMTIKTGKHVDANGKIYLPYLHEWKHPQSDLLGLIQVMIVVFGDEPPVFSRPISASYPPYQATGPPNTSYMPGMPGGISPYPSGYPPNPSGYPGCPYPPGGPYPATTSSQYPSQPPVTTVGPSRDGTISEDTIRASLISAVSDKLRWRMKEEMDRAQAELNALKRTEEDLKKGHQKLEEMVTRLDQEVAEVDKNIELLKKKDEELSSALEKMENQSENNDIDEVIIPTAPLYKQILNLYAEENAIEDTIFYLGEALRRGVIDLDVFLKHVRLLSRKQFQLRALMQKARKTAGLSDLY

Test [7] in a line: qHTS Validation Assay to Find Inhibitors of Chronic Active B-Cell Receptor Signaling (AID 485345; active means well fitted curve in the direction sought with a large enough effect in the main read-out, with a control signal flat, not every such curve was filed as active). An outline of the steps: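 Read-out: ratio of filter-corrected green (IkappaBalpha fusion) to red (native) luciferase signal in doxycycline-induced TMD8 cells after 4 h at 37C. Titration spanned 46 uM–3 nM; Data were normalised to basal cells and 10 uM MG-132 wells.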
The target of test [8] is Beta-2 adrenergic receptor (Homo sapiens) (UniProt P07550). Briefly: qHTS validation assay of beta-arrestin-biased ligands of beta2-adrenergic receptor (AID 485366). Put shortly:
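Compound series up to 46 microM applied to beta2-AR/beta-arrestin Tango cells, 18 hr, 37 degrees C, 5% CO2. Read-out: tTA-driven luciferase luminescence, converted to %Activity; concentration-response curves assigned curve classes.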

Test [9] is described as follows: Quantitative high throughput screen for delayed death inhibitors of the malarial parasite plastid, 96 hour incubation (AID 488745). Further: series mostly up to about 29 µM; nearly all actives have a fitted effect of over 70% in size. Put shortly:
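Two-generation (96 h) exposure of luciferase-reporter P. falciparum in erythrocytes, 2% hematocrit, 0.1% parasitemia final, 37 C, 5% CO2, RPMI 1640 with 0.5% Albumax. Growth inhibition scored by reduced luminescence.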

Test [10] in a line: Quantitative high throughput screen for delayed death inhibitors of the malarial parasite plastid, 48 hour incubation (AID 488752). Further: nearly all actives have a fitted effect of over 65% in size. An outline of the steps: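 Cultures: infected erythrocytes at final 2% hematocrit and 0.1% parasitemia in Albumax-supplemented RPMI. Parasites express integrated firefly luciferase. Incubation with compound lasts 48 h before luminescent detection of remaining reporter activity.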

Test [11] addresses Thioredoxin reductase 1, cytoplasmic (Rattus norvegicus) (UniProt O89049). Briefly: qHTS Assay for Substrates of Mammalian Selenoprotein Thioredoxin Reductase 1 (TrxR1) (AID 488772).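 Further: series mostly up to about 57 µM; a drop in NADPH fluorescence below the no-compound background marks a TrxR1 substrate.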 An outline of the steps:
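In this dual-purpose format, potential substrates are identified from the first fluorescence read after selenite addition, not from the 8-minute delta. Rat enzyme is preincubated with NADPH and then with compound at ~22 deg C.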

For test [12] the target is unchanged. Briefly: qHTS Assay for Inhibitors of Mammalian Selenoprotein Thioredoxin Reductase 1 (TrxR1) (AID 488773). Further: nearly all actives have a fitted effect of over 40% in size. Further: potency means the concentration at half of the fitted maximal effect. Conditions: Potency: inhibition. Put shortly: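 Inhibition is scored from the loss of NADPH fluorescence between first and last reads of an 8-min kinetic run. Selenite (400 uM) was the substrate, added after 15 min compound preincubation at room temperature.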

For test [13], the target named is Flap endonuclease 1 (Homo sapiens) (UniProt P39748). Description: qHTS Validation Assay for the Inhibitors of Human Flap endonuclease 1 (FEN1) (AID 488816). Further: potency means the concentration at half of the fitted maximal effect. Put shortly:
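qHTS format: compounds and 10 nM FEN1 incubated 15 min at room temperature before adding 50 nM substrate. Cleavage followed by reads at 0 and 15 min; normalized data fitted to a four-parameter Hill curve.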

The target in test [14] is M-phase phosphoprotein 8 (Homo sapiens) (UniProt Q99549). Description: qHTS Validation Assay for Inhibitors for MPP8 Chromodomain Interactions with Methylated Histone Tails (AID 488949). Further: nearly all actives have a fitted effect of over 55% in size. Further: potency means the concentration at half of the fitted maximal effect. An outline of the steps: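 50 nM MPP8 + 50 nM b-H3K9me3 peptide, PBS pH 7.4/0.01% Tween-20, 30 min RT; + cpd 30 min RT; + AlphaScreen donor/Ni-chelate acceptor beads 10 ug/mL final, 30 min dark; luminescence read.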
Chain of M-phase phosphoprotein 8 (Homo sapiens) (Q99549 whole entry, looked up): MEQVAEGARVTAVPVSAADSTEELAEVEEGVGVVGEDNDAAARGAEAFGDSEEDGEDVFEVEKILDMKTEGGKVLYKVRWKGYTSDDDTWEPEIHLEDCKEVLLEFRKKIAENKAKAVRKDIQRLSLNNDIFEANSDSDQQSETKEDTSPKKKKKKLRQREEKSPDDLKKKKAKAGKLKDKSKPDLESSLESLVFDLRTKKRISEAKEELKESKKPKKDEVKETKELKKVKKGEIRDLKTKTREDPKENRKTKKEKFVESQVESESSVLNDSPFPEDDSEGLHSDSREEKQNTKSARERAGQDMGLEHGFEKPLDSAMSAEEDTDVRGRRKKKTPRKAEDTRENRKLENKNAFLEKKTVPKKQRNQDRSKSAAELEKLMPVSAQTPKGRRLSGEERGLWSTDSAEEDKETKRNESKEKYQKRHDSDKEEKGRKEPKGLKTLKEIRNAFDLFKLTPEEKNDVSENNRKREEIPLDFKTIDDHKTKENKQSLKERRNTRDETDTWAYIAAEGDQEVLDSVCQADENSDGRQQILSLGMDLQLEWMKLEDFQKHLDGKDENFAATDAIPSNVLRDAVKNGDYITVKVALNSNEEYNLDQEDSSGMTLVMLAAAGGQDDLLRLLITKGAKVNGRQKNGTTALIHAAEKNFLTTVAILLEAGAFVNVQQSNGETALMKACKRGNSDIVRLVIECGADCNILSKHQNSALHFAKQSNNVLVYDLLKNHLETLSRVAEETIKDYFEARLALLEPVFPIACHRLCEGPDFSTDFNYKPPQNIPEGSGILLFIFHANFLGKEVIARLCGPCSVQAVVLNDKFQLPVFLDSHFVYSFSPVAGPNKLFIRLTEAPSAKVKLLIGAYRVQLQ

Test [15] has as its target Chromobox protein homolog 1 (Homo sapiens) (UniProt P83916). Description: qHTS Validation Assay for Inhibitors of HP1-beta Chromodomain Interactions with Methylated Histone Tails (AID 488953). Further: nearly all actives have a fitted effect of over 50% in size. Further: potency means the concentration at half of the fitted maximal effect. Put shortly: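 Compounds pinned into a preassembled complex of HP1-beta and trimethyl-K9 histone H3(1-18) biotin peptide (50 nM each; PBS pH 7.4, 0.01% Tween-20). After 30 min, bead-based AlphaScreen detection followed.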

Test [16] has as its target Methanococcus maripaludis chaperonin (MmCpn) (UniProt Q6LX38). Briefly: High-Throughput Screening for Modulators of Cytosolic Chaperonin Activity: MmCpn Primary Screen (AID 488978).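 Further: 50 nM MmCpn enzyme hydrolysing 30 µM ATP at 37 °C.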 An outline of the steps:
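Steps: chaperonin 50 nM final; add compound, 5 min RT; start with ATP, 30 uM final; hold 10 min at 37C; add ADP Transcreener HTRF reagent, 5 min; read ex 320, em 590 and 665 nm.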

In test [17] the target is Transient receptor potential cation channel subfamily V member 1 (Homo sapiens) (UniProt Q8NER1). Briefly: HTS Assay for Compounds that Act as Enhancers of the Vanilloid Receptor 1 (AID 488979). Put shortly: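 Calcium influx kinetics via Fluo-8 (480/520 nm) in TRPV1-expressing cells, 2000/well cultured overnight at 35.5C. Compound-alone read 3 min (agonist phase), followed by EC20 capsaicin challenge for 2 min (enhancer phase).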

Test [18] has as its target Thyrotropin receptor (Homo sapiens) (UniProt P16473). Briefly: qHTS Assay for Antagonists of the Thyroid Stimulating Hormone Receptor (AID 488980). Further: series mostly up to about 58 µM. An outline of the steps:
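Readout is cAMP by HTRF competition between cellular cAMP and cAMP-d2 for a cryptate-labelled antibody. Antagonism was assessed in TSHR-transfected HEK293 cells stimulated with 4 nM TSH (EC80, final) in the presence of RO 20-1724.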

Test [19] has as its target D(1A) dopamine receptor (Homo sapiens) (UniProt P21728). Description: HTS Assay for Allosteric Agonists of the Human D1 Dopamine Receptor: Primary Screen for Agonists (AID 488981). An outline of the steps:
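Calcium flux in an inducible, force-coupled HEK293 Trex D1 line (overnight at 30 C): agonist mode is the 180 s kinetic read after compound; potentiator mode is the following 180 s read after dopamine at EC20.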

The target of test [20] is ATP-dependent 6-phosphofructokinase (Trypanosoma brucei brucei) (UniProt O15648). Description: qHTS Validation Assay to Find Inhibitors of T. brucei phosphofructokinase (AID 485368). An outline of the steps: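 qHTS format, up to 57 uM. PFK 1.25 nM; F6P 0.5 mM; ATP 0.1 mM; 5 mM MgCl2, 0.01% Tween20, 0.1% BSA; 0.1 M TEA pH 8.0; 45 min RT; ADP-Glo readout; no-enzyme control = full inhibition.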

Chain of DNA polymerase III PolC-type (Bacillus subtilis (strain 168)) (P13267 whole entry, looked up): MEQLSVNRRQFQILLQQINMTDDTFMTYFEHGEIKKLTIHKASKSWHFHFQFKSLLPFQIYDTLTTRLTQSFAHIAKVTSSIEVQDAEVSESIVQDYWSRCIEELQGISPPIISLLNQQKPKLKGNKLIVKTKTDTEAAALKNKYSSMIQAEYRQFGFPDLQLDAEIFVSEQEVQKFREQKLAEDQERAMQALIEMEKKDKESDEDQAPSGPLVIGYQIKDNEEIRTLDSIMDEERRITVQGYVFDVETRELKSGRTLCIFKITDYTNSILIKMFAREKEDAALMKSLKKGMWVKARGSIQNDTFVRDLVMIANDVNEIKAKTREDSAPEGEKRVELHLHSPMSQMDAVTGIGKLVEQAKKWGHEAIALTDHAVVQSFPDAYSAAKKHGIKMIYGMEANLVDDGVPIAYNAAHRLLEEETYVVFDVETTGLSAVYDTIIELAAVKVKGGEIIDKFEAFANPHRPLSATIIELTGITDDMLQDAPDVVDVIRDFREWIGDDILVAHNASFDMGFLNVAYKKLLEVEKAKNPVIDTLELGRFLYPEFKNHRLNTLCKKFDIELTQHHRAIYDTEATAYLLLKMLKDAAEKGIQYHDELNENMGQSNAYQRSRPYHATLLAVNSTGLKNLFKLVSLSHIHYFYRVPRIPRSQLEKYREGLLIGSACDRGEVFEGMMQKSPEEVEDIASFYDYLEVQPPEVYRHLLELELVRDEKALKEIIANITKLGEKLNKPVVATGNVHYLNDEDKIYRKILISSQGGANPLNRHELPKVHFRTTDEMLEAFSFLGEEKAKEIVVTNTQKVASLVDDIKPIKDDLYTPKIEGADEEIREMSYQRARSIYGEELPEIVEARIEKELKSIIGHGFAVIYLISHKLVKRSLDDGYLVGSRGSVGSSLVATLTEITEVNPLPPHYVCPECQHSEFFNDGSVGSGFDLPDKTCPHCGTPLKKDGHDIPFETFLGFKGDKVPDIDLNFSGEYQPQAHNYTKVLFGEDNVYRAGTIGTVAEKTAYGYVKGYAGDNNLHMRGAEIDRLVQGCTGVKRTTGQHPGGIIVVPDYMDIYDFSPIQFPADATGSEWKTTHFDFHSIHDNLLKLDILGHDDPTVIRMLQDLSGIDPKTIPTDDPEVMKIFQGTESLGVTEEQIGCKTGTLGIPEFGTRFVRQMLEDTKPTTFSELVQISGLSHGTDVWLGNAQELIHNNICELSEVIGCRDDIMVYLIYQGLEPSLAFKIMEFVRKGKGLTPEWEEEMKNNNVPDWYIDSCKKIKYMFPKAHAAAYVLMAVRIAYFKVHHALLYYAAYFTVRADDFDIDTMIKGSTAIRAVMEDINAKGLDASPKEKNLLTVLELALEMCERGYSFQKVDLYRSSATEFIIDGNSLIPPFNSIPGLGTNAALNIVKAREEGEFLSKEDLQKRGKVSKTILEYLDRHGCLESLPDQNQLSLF
Chain of Methanococcus maripaludis chaperonin (MmCpn) (Q6LX38 1-543): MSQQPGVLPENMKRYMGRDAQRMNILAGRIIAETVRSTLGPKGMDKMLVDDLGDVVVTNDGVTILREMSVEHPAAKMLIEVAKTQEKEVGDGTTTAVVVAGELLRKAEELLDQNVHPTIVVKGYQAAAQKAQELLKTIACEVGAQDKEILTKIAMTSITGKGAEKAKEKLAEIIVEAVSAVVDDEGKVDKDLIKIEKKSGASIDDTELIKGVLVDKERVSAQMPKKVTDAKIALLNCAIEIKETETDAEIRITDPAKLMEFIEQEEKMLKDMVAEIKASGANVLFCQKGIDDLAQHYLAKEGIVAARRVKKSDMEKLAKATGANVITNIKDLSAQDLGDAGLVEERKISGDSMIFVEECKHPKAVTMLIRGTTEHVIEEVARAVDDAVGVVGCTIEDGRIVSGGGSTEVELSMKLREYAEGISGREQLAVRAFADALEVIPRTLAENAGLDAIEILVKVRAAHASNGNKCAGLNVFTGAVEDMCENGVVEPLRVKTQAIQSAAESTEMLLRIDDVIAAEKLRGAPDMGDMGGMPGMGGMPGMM
Chain of Flap endonuclease 1 (Homo sapiens) (P39748 whole entry, looked up): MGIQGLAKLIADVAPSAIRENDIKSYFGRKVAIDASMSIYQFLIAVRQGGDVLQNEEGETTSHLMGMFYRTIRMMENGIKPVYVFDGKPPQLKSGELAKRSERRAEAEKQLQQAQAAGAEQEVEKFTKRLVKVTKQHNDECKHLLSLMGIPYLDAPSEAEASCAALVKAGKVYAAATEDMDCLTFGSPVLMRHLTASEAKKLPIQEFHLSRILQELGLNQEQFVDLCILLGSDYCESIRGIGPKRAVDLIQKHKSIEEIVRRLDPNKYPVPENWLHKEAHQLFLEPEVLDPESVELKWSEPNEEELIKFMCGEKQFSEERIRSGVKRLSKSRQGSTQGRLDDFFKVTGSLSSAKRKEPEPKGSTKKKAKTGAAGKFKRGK
Chain of Chromobox protein homolog 1 (Homo sapiens) (P83916 whole entry, looked up): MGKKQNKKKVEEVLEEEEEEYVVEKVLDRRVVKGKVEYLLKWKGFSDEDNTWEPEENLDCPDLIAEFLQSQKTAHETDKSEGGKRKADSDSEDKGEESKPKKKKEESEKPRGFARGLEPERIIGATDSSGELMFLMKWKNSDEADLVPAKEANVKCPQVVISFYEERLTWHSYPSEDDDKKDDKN
Chain of Beta-2 adrenergic receptor (Homo sapiens) (P07550 whole entry, looked up): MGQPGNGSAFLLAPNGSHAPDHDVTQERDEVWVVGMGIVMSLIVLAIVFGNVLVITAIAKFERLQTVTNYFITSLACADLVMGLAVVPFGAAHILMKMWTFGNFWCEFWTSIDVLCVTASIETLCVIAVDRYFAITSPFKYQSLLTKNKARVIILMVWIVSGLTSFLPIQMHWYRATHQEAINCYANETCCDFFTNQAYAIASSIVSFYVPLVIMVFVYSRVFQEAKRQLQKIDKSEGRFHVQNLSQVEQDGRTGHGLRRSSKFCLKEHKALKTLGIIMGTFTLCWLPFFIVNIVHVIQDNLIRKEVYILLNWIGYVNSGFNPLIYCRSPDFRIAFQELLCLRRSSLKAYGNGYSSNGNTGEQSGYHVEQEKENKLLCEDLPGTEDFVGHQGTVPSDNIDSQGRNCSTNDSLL

Take `CC(N)c1cccc(Cl)c1Cl` (centres undefined): the Potency entry in test [1], in [2], in test [3], in [4], in test [5] and in [7] was “inactive” throughout. Further, the Potency result in test [9], in test [10], in test [12], in test [13], in test [14] and in test [15] was “inactive” each time. For the same molecule, the Potency entry in [19] was “inactive”. Further, the molecule was called inactive in [6], in test [8], in test [11], in test [16], in [17] and in test [18].
As for `CN(N=O)c1ccc(O)c(O)c1`, the Potency entry in [1], in test [2], in [3], in test [7], in test [9] and in test [10] was “inactive” throughout. Also, the Potency result in test [19] is “inactive”. The Potency is 4140 nM (active) in test [4]; 23800 nM (active) in [5]; 947 nM (active) in [12]; 2670 nM (active) in test [13]; 2.51 µM (active) and 2.38 µM (active) in test [14]; 1580 nM (active) in [15]. Moreover, the call in [6], in test [8], in test [11], in [16], in test [17] and in [18] was inactive.
For `NNC(=O)c1ccc(O)cc1`, the Potency entry in [1], in test [2], in test [3], in test [4], in test [5] and in test [9] was “inactive” in each case. For the same molecule, the Potency entry in test [10], in [12], in test [13], in [14] and in [15] was “inactive” in each case. Besides, the call in test [6], in [8], in [11], in test [16], in [17] and in [18] was inactive.
In the case of `CC(C)NP(=O)(NC(C)C)OP(=O)(NC(C)C)NC(C)C`, the Potency entry in test [1], in [2], in test [3], in test [4], in test [5] and in test [7] was “inactive” in each case. Besides, the Potency entry in [10], in test [12], in [13], in test [14], in test [15] and in test [19] was “inactive” each time. For the same molecule, the outcome in test [6], in test [8], in [11], in test [16], in test [17] and in [18] was inactive.
Regarding `COc1ccc(OC)c(C(O)C(C)N)c1` (centres undefined), the Potency entry in test [1], in test [2], in test [3], in test [4], in test [5] and in [7] was “inactive” each time. In addition, the Potency result in [9], in [10], in [13], in [14], in test [15] and in [19] was “inactive” throughout. Further, the molecule was classed as inactive in test [6], in [8], in [11], in [16], in test [17] and in test [18].
On to `NC(=O)COc1c(F)cc(SCCNS(=O)(=O)c2ccccc2)cc1F`, for which the Potency result in test [1], in [2], in test [3], in [4], in test [5] and in test [9] was “inactive” in each case. The Potency entry in test [10], in test [12], in test [13], in [14], in test [15] and in test [19] was “inactive” in each case. Further, the call in test [6], in test [8], in test [11], in [16], in test [17] and in [18] was inactive.
Turning to `OCc1cnc[nH]1`, the Potency entry in [1], in test [2], in test [3], in [4], in [5] and in [7] was “inactive” throughout. The Potency result in test [12], in test [13], in [14], in test [15] and in [19] was “inactive” each time. Also, the molecule was called inactive in test [6], in test [8], in test [11], in [16], in test [17] and in [18].
As for `Cc1[nH]c2ccc(O)cc2c1CCN`, the Potency entry in test [1], in test [2], in [3], in test [4], in test [5] and in [7] was “inactive” each time. Also, the Potency entry in test [20], in test [10], in [12], in test [13], in [14] and in test [19] was “inactive” throughout. Also, the outcome in test [6], in test [8], in test [11], in test [16], in test [17] and in [18] was inactive.
